# From PubChem BioAssay
# In the library only some 1.4% were active in any assay of this set; here they are far more common.
# Pf gamet viab: inhibitors of late stage P. falciparum gametocyte viability | 0.065% of 150,000 active | P. falciparum stage V gametocytes, ATP luminescence, 24 h | inhibition, % at 10.9 µM;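 active means inhibition above the mean plus 3 SD of compounds within the control limits, set per campaign, cut at about 38% in these data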;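 further: 0% = DMSO wells and 100% = medium only without gametocytes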
# Furin inh: inhibitors of human furin; AID 463115; P09958; purified furin, fluorogenic substrate cleavage; inhibition, % at 20 µM or 30 µM; 0.061% of 220,000 active; in the data active means inhibition above about 25%
# EP2 mod: modulates human prostaglandin E2 receptor EP2 signaling; P43116; EP2-expressing cells, cAMP HTRF FRET, PGE2 co-stimulation; induction, % at 25 µM; 0.83% of 260,000 active; AID 940;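 active means compounds whose cAMP rise, as percent of the full-agonist control response, exceeds 60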;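 further: rat C6 glioma line stably carrying human EP2 under a CMV promoter; the protocol text gives 20 µM as final concentration; 100% = response of wells given 1 µM PGE2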
# Target sequence (P43116 whole entry, looked up): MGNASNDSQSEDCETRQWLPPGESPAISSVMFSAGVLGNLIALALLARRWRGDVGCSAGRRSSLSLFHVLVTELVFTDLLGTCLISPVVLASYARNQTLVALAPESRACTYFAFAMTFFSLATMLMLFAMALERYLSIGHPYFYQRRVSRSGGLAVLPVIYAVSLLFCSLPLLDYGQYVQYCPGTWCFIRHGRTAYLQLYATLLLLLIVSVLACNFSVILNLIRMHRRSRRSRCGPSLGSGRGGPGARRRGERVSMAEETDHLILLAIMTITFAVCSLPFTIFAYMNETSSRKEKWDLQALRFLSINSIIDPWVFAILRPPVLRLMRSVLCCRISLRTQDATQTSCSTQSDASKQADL
# EP2 antag: blocks the human prostaglandin E2 receptor EP2 | P43116 | C6 glioma cells expressing human EP2, cAMP TR-FRET; cells stimulated with saturating PGE2 | inhibition, % at 25 µM | 0.52% of 260,000 active | AID 1422;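 active means percent inhibition above 40 after rounding to a whole number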;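 further: rat C6 glioma host cells with rolipram phosphodiesterase inhibitor present; the protocol text gives 20 µM as final concentration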
# HSV augment: HSV replication enhancement | maximum fold increase | 0.005% of 220,000 active | AID 1956 | HSV replication augmentation in cells, fold increase; in the data active means maximum fold increase above about 1.5; tested in PC3 cells
# Numbers without * were called inactive; i = inactive; x = no result shown; ! = not active in a repeat.
SMILES,Pf gamet viab,Furin inh,EP2 mod,EP2 antag,HSV augment
CCOc1ccccc1NC(=O)C1OC2OC3(CCCCC3)OC2C2OC3(CCCCC3)OC12 (centres undefined),x,x,-0.1,50.0*,x
Cc1ccc(NC(=O)c2nc[nH]c2C(=O)N[C@@H](C)c2ccccc2)cc1,3.1,-18.8,58.8,5.8,i
Cc1c(N2CCCC2)cc2c(c1NC(=O)c1ccccc1Cl)C(C)(C)CC2(C)C,x,2.7,15.1,46.8*!,i
CCOc1cc(C2C3=C(CC(C)(C)CC3=O)N(CCCOC)C3=C2C(=O)CC(C)(C)C3)ccc1O,13.9,x,x,x,x
Cc1ccc2c(c1C)NC(C)CC2C (centres undefined),-5.8,26.4*,25.2,9.0,i
COc1ccc([C@@H](Nc2ccccn2)c2cc(C(C)(C)C)cc(C(C)(C)C)c2O)cc1,x,x,36.2,45.9*,x
CCCC(c1nnnn1Cc1ccco1)N(Cc1cc2cc(C)ccc2[nH]c1=O)C1CCCC1 (centres undefined),x,x,68.2*,12.0,x
Cc1ccc(SCCCCN2C(=O)NC(C)(C)C2=O)cc1,x,32.8*,-5.6,16.2,i
COc1ccc(OC)c(NC(=O)c2[nH]c(C)c(C(C)=O)c2C)c1,-23.2,-21.9,-17.9,18.8,i
Cc1ccc(C(=O)c2cc([N+](=O)[O-])ccc2N2CCCCC2)c(C)c1,x,-11.1,63.1*,5.7,i
CCOC(=O)c1c(-c2ccccc2)csc1NC(=O)COC,x,x,80.0*,6.6,x
CCc1ccc(S(=O)(=O)Nc2ccc(O)c3c(=O)cc(-c4ccccc4Cl)oc23)cc1,-7.3,-27.8,44.0,20.3,i
Cc1cccc2c1NC1(CCCC1)CC2C (centres undefined),4.4,-15.1,42.1,11.6,i
CC(C)C(Sc1nc(-c2ccccc2)cc(-c2ccccc2)c1C#N)C(=O)O (centres undefined),-19.2,-4.6,61.9*,10.1,i
COC(=O)Sc1nnc(-c2ccc(Br)cc2)o1,x,-26.9,33.9,45.2*,i
CN(c1ccccc1C(=O)N1CCCC1)S(C)(=O)=O,x,-18.2,10.8,15.7,i
CCc1cc2cccc(C)c2nc1SCC(=O)Nc1cc(OC)ccc1OC,x,x,62.7*,14.3,x
CCOC(=O)C1CCCN(c2c(NCc3ccco3)c(=O)c2=O)C1 (centres undefined),x,-9.6,4.2,14.9,i
COC(=O)C1C2C=CC3(CN(CCc4ccccc4)C(=O)C13)O2 (centres undefined),-21.5,-15.1,-9.6,51.0*!,i
CC(=O)C1=C(O)C(=O)N(CCNCCO)C1c1ccc(C(C)(C)C)cc1 (centres undefined),x,x,26.6,5.8,x
COC(=O)c1ccccc1NC(=S)N1CCN(c2ccccn2)CC1,12.1,-5.8,-6.2,9.4,i
O=S(=O)(c1cccs1)N1CN(Cc2ccccc2)c2nc3ccccc3nc21,x,-9.9,30.1,14.1,i
COc1cc(C(=O)NC(=S)N2CCCCCC2)cc(OC)c1OC,x,-11.4,11.1,7.1,i
Cc1cc(SCC(=O)N/N=C/c2ccc(O)c(O)c2)c(C)cc1Br,x,-17.3,-32.9,49.5*,i
CN(C)Cc1ccc(-c2cc3onc(-c4ccccc4)c3c(=O)n2C)cc1,x,x,-13.8,44.2*,x
SMILES,Pf gamet viab,Furin inh,EP2 mod,EP2 antag,HSV augment
CCc1ccc2[nH]c(=O)c(C(c3nnnn3Cc3ccccc3)N3CCC(C)CC3)cc2c1 (centres undefined),x,x,55.1,12.0,x
COc1ccc(C2CC(c3ccccc3)n3nc(NC(=O)c4cccs4)nc3N2)cc1 (centres undefined),x,-19.2,-9.7,x,x
Cc1c(Cl)cccc1NC(=O)CC1Sc2ccccc2NC1=O (centres undefined),x,-30.5,-50.4,3.4,i
Cc1ccc2[nH]c(=O)c(C(c3nnnn3Cc3ccccc3)N3CCc4ccccc43)cc2c1 (centres undefined),-6.3,-36.6,28.4,3.5,i
O=C1c2ccccc2C(=O)c2c1cccc2N1CCOCC1,-12.2,-13.4,20.7,x,x
COc1cc(NC(=O)CSc2nnnn2-c2ccc(OC)c(OC)c2)cc(OC)c1,x,x,-11.7,6.2,x
COc1ccc(N2C(=O)C(Cl)=C(Oc3cccc(OC)c3)C2=O)cc1,x,-25.6,-51.9,100.4*,i
Nc1ccc(N2CCN(c3cccc(Cl)c3)CC2)cc1,-0.5,-17.3,-4.9,12.3,i
C[N+](C)(C)c1nc(N)nc2c1ncn2[C@H]1O[C@@H](CO)[C@H](O)[C@H]1O,x,x,-2.5,44.6*,x
Cc1nn(-c2ccccc2)c(Cl)c1C(=O)N1CCN(c2ncnc3c2cnn3-c2ccccc2)CC1,x,-9.2,-42.8,40.2*,i
COc1cc(C=O)c(Br)cc1OCC(=O)NCCc1ccccc1,-27.0,-19.3,-35.1,3.5,i
O=C(CSc1nc2ccccc2o1)Nc1nccs1,x,-17.9,-51.7,2.2,i
FC(F)(F)c1nc2nc(Cl)c(Cl)nc2n1CCCN1CCOCC1,x,x,6.8,46.0*,x
O=C(CSc1nnc(Cc2cc(=O)[nH]c(=O)[nH]2)n1-c1ccc(Cl)cc1)N1CCc2ccccc21,x,-18.5,11.7,4.0,i
O=C(NCc1ccccc1)Nc1cccc2ccccc12,18.7,-19.4,-17.2,7.2,i
Cn1cnc([N+](=O)[O-])c1[Se]c1nc(N)nc2c1ncn2[C@H]1O[C@@H](CO)[C@H](O)[C@H]1O,x,x,0.8,42.2*,x
CCOC(=O)c1cnc(SC)nc1Nc1cccc2ccccc12,7.8,-5.5,61.6*,6.3,i
Cc1cc(N)c(C)c([N+](=O)[O-])c1C,-7.0,-5.0,-19.1,8.2,i
O=c1[nH]c(=S)[nH]c(-c2ccccc2)c1Cc1c(O)ccc2ccccc12,x,x,4.2,46.3*,x
O=C(NCc1ccc(F)cc1)C1CCN(C(=O)NCc2ccccc2)CC1,-17.1,-20.7,28.6,11.3,i
CCn1c(Cc2ccccc2)nnc1SCC(=O)Nc1nc2ccccc2s1,-9.6,13.5,9.9,13.8,i
CCOC(=O)c1c(-c2ccc(C)cc2)csc1NC(=O)COC,x,x,81.5*,1.8,x
Nc1ccc(-c2nc3ccc(-c4nc5ccccc5o4)cc3[nH]2)cc1,1.1,-8.7,-36.6,73.0*,i
O=C1[C@@H]2[C@H](C(=O)N1CN1CCSCC1)[C@H]1[C@@H]3C=C[C@@H]([C@@H]4C(=O)N(CN5CCSCC5)C(=O)[C@@H]34)[C@@H]21,x,x,14.6,45.2*,x
CCC(=O)Nc1nn(C)c2nc3c(C)cccc3cc12,x,-32.4,-8.7,12.1,i
N#Cc1c(-c2ccc3c(c2)OCO3)csc1N,-26.0,0.3,-44.3,14.4,i
Cc1ccccc1CSc1ncnc2ccccc12,x,-28.3,62.4*,13.0,i
CCOC(=O)CC(=O)CSc1nc2c(C)c(C)ccc2cc1C,x,-8.3,66.4*!,8.0,i
O=C(CSc1ncnc2sc3c(c12)CCCC3)OCc1ccccc1,x,x,62.4*,8.4,x
CC(C(=O)Nc1ccccc1C(=O)O)n1c(C(F)(F)F)nc2ccccc21 (centres undefined),-31.1,-31.8,12.4,16.5,i
